Results from the supplement of paper PMC10849652.
The full data set covers some 7,900 targets. This sample favours those with a hit. About 0.6% of all pairs of compound and target were hits.

Compound: C1COCCN1CCN2C3=CC=CC=C3N=C2NC(=O)C4=CC(=CC=C4)[N+](=O)[O-] [IRAK-1-4 Inhibitor I]
Assay: log2 fold change, soluble protein after heating vs DMSO (PISA); higher = thermal stabilisation; K562 cells, 10 uM, 30 min; active = over 0.2 and 3.5 SD of the protein, either way, in both replicates (recomputed)
Method in brief: (§1)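 Soluble protein was quantified by TMTpro 16plex LC-MS/MS after channel sums were equalised. It was obtained as the supernatant after 21,000xg for 90 min from pooled aliquots of K562 cells (2×10^6 cells/mL, 10 μM compound, 30 min) heated for 3 min across 48°C-58°C and extracted in PBS with 0.5% NP-40 at 4°C. Thermal stability values are relative to control samples and come from duplicates. They are given as log2 fold changes.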

UniProt P31641, sequence (P31641 whole entry, looked up): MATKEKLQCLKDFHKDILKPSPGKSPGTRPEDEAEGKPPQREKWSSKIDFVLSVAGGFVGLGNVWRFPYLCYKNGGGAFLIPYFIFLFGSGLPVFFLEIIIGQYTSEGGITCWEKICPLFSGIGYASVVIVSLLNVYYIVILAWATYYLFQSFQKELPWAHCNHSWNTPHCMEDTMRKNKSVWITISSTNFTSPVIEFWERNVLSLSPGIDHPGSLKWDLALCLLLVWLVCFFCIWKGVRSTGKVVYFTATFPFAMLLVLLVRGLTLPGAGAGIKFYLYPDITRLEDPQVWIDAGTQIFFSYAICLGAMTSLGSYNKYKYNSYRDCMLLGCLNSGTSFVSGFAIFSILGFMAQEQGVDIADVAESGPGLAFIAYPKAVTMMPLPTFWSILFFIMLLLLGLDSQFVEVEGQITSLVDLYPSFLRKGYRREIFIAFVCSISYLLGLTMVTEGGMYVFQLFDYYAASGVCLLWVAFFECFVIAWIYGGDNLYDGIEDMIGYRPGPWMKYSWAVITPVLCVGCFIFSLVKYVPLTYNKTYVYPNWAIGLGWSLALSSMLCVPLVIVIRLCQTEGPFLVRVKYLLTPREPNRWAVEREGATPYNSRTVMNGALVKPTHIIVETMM
UniProt Q01130, sequence (Q01130 whole entry, looked up): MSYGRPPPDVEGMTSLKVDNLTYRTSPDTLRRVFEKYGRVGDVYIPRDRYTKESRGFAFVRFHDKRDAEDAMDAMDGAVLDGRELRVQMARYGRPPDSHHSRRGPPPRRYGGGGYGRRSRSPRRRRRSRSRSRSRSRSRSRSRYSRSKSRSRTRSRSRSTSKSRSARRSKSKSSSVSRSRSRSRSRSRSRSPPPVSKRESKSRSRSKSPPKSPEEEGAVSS
UniProt P42226, sequence (P42226 whole entry, looked up): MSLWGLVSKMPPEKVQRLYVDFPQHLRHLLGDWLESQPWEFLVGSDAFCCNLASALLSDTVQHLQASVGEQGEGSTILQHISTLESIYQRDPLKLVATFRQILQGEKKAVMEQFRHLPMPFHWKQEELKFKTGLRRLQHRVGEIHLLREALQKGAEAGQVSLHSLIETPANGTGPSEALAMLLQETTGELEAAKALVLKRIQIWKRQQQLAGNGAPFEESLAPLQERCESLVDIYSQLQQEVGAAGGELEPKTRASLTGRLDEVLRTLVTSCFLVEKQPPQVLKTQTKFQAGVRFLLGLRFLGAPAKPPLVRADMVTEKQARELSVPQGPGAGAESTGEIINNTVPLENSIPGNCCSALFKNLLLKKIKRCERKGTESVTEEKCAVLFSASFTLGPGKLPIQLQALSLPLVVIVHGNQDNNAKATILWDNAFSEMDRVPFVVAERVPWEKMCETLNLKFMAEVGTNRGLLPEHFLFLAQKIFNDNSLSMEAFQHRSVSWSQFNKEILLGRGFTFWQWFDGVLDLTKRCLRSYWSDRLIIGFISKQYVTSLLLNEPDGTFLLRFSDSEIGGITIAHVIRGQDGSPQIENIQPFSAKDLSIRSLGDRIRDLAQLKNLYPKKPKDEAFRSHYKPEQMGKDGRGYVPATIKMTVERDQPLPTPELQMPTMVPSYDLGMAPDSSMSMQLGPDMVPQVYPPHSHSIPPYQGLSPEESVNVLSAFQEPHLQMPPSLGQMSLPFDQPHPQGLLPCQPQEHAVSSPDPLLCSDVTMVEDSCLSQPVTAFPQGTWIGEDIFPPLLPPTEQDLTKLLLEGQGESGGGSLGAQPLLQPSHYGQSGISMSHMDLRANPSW
UniProt Q8NEW0, sequence (Q8NEW0 whole entry, looked up): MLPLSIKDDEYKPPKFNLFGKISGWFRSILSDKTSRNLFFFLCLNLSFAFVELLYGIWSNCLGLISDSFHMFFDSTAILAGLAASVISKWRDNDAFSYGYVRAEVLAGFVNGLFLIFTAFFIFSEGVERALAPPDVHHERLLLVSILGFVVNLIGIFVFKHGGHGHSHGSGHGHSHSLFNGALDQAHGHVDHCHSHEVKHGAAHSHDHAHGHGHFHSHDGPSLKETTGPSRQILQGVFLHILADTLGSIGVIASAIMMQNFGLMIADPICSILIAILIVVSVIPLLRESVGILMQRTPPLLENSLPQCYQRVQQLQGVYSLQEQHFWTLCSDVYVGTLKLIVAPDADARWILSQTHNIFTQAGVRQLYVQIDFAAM
UniProt Q6XR72, sequence (Q6XR72 whole entry, looked up): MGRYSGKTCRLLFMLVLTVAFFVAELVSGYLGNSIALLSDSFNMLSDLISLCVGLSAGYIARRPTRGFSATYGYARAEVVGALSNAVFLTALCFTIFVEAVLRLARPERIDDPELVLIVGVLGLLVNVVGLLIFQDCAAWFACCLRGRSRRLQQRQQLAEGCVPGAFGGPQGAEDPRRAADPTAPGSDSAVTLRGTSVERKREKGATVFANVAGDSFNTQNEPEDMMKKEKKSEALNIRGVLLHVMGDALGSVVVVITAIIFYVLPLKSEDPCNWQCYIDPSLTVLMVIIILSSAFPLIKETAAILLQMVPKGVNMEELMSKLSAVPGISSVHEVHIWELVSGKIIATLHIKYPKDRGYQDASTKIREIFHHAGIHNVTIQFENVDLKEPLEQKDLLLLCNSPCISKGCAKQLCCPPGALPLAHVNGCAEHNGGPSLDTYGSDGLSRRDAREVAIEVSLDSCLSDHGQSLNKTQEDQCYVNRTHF
UniProt Q15005, sequence (Q15005 whole entry, looked up): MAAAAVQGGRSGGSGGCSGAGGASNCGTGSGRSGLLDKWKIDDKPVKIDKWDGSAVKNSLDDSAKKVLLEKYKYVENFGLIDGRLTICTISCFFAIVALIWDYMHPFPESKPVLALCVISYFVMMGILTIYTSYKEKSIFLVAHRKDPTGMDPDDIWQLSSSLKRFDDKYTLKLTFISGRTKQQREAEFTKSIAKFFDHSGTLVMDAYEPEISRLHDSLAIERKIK
UniProt Q8WU79, sequence (Q8WU79 whole entry, looked up): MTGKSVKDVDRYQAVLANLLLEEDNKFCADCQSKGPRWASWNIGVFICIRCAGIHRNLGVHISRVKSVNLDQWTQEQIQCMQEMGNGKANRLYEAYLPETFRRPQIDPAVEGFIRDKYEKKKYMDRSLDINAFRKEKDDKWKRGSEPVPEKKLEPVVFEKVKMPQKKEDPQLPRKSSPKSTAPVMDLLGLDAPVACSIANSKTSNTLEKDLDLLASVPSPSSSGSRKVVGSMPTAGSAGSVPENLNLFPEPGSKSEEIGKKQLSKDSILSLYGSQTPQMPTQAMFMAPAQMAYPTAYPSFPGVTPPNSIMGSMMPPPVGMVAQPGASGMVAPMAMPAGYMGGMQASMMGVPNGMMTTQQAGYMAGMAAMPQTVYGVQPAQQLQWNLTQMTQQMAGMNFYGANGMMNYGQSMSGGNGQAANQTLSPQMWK
UniProt P27105, sequence (P27105 whole entry, looked up): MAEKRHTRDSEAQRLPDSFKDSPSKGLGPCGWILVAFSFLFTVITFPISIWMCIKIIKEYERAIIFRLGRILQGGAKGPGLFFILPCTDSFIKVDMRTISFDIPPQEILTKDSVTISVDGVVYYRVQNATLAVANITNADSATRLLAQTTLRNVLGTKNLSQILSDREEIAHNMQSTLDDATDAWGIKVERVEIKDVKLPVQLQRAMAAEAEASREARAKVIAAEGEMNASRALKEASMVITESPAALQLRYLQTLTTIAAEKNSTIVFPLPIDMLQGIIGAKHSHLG
UniProt Q01085, sequence (Q01085 whole entry, looked up): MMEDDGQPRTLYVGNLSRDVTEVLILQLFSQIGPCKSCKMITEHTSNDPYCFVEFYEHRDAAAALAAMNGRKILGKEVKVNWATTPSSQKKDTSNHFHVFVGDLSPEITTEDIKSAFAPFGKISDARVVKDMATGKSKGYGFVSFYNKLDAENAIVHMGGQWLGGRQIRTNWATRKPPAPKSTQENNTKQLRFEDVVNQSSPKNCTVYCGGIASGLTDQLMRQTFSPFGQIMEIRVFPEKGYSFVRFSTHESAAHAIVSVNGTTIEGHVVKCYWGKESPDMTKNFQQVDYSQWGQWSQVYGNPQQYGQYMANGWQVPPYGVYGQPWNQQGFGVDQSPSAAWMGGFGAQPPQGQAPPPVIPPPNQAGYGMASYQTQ
UniProt O95149, sequence (O95149 whole entry, looked up): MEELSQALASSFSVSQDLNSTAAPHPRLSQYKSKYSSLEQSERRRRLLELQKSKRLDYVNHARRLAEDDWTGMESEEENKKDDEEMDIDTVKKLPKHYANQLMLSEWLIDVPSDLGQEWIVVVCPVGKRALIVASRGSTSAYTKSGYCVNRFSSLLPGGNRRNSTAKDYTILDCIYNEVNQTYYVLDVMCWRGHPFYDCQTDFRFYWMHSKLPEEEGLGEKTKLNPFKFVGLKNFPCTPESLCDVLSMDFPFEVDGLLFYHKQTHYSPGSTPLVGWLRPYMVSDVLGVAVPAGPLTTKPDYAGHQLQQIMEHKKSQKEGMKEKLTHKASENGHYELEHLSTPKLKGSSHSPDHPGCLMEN
UniProt O15198, sequence (O15198 whole entry, looked up): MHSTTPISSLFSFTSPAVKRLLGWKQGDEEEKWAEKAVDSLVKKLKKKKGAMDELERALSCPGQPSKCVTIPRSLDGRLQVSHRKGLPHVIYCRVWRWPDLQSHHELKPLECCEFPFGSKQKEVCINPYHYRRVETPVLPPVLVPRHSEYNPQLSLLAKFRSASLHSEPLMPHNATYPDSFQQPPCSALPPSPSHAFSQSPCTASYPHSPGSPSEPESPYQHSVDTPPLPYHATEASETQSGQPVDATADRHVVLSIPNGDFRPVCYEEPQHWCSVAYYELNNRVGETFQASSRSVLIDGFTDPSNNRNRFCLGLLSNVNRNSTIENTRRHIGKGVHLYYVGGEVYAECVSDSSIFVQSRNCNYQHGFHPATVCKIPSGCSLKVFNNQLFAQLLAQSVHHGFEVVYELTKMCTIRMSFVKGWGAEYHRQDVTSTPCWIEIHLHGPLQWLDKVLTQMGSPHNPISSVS

Question: For SLC30A10 (UniProt Q6XR72), which log2 fold change is on record?
Answer: 0.05 (inactive)

Question: For STK25 (UniProt O00506), which log2 fold change is on record?
Answer: 0.051 (inactive)

Question: SNUPN (UniProt O95149) was tested. Which log2 fold change did it give?
Answer: 0.037 (inactive)

Question: SLC7A6 (UniProt Q92536) was tested. Which log2 fold change did it give?
Answer: -0.03 (inactive)

Question: SMAD9 (UniProt O15198) was tested. Which log2 fold change did it give?
Answer: -0.033 (inactive)

Question: TJP2 isoform 7 (UniProt Q9UDY2) was tested. Which log2 fold change did it give?
Answer: 0.004 (inactive)

Question: How did the log2 fold change turn out when SLC30A7 (UniProt Q8NEW0) was run?
Answer: 0.035 (inactive)

Question: STOM (UniProt P27105) was tested. Which log2 fold change did it give?
Answer: -0.039 (inactive)

Question: With STAT5B (UniProt P51692) as the target, how does the log2 fold change read?
Answer: -0.153 (inactive)

Question: How did the log2 fold change turn out when SPCS2 (UniProt Q15005) was run?
Answer: -0.014 (inactive)

Question: SMAP2 (UniProt Q8WU79) was tested. Which log2 fold change did it give?
Answer: 0.04 (inactive)

Question: Which log2 fold change does the source give for TIAL1 isoform 2 (UniProt Q01085) here?
Answer: 0.044 (inactive)

Question: With STAT6 (UniProt P42226) as the target, how does the log2 fold change read?
Answer: -0.145 (inactive)

Question: How did the log2 fold change turn out when SLC6A6 (UniProt P31641) was run?
Answer: -0.025 (inactive)

Question: SRSF2 (UniProt Q01130) was tested. Which log2 fold change did it give?
Answer: -0.069 (inactive)

Compound: C=CC(=O)N1CCC[C@@H](n2nc(-c3ccc(Oc4ccccc4)cc3)c3c(N)ncnc32)C1 [ibrutinib]
Assay: as above
Method in brief: as §1

Question: With SPPL2B (UniProt Q8TCT7) as the target, how does the log2 fold change read?
Answer: 0.013 (inactive)

Question: Which log2 fold change does the source give for STK4 (UniProt Q13043) here?
Answer: -0.078 (inactive)

Question: Which log2 fold change does the source give for SMG1 (UniProt Q96Q15) here?
Answer: 0.021 (inactive)

Question: For STK38L (UniProt Q9Y2H1), which log2 fold change is on record?
Answer: -0.048 (inactive)

Question: For TGFBRAP1 (UniProt Q8WUH2), which log2 fold change is on record?
Answer: -0.067 (inactive)

Question: With SLC9A6 isoform 2 (UniProt Q92581) as the target, how does the log2 fold change read?
Answer: 0.024 (inactive)

Question: With SLC35A1 (UniProt P78382) as the target, how does the log2 fold change read?
Answer: 0.119 (inactive)

Question: Which log2 fold change does the source give for TFR2 (UniProt Q9UP52) here?
Answer: 0.008 (inactive)

Question: For TERF2IP (UniProt Q9NYB0), which log2 fold change is on record?
Answer: -0.009 (inactive)

Question: SUGP1 (UniProt Q8IWZ8) was tested. Which log2 fold change did it give?
Answer: -0.024 (inactive)

Question: SURF1 (UniProt Q15526) was tested. Which log2 fold change did it give?
Answer: -0.028 (inactive)

Question: With STARD7 (UniProt Q9NQZ5) as the target, how does the log2 fold change read?
Answer: 0.055 (inactive)

Question: How did the log2 fold change turn out when STEAP3 isoform 2 (UniProt Q658P3) was run?
Answer: -0.005 (inactive)

Question: For ST6GAL1 (UniProt P15907), which log2 fold change is on record?
Answer: 0.002 (inactive)

Question: For SPIRE1 (UniProt Q08AE8), which log2 fold change is on record?
Answer: 0.032 (inactive)

Question: How did the log2 fold change turn out when SLC27A1 (UniProt Q6PCB7) was run?
Answer: 0.064 (inactive)

Question: SPG21 (UniProt Q9NZD8) was tested. Which log2 fold change did it give?
Answer: -0.167 (inactive)

Question: How did the log2 fold change turn out when SRP72 (UniProt O76094) was run?
Answer: -0.03 (inactive)

Question: How did the log2 fold change turn out when SLC38A7 (UniProt Q9NVC3) was run?
Answer: 0.073 (inactive)

Question: Which log2 fold change does the source give for SLK isoform 2 (UniProt Q9H2G2) here?
Answer: -0.123 (inactive)

Question: TIPRL (UniProt O75663) was tested. Which log2 fold change did it give?
Answer: -0.005 (inactive)

Question: With STX17 (UniProt P56962) as the target, how does the log2 fold change read?
Answer: 0.002 (inactive)

Question: With STIM1 (UniProt Q13586) as the target, how does the log2 fold change read?
Answer: 0.007 (inactive)

Question: For SLC30A10 (UniProt Q6XR72), which log2 fold change is on record?
Answer: -0.08 (inactive)

Question: Which log2 fold change does the source give for STK25 (UniProt O00506) here?
Answer: -0.067 (inactive)

Question: With SNUPN (UniProt O95149) as the target, how does the log2 fold change read?
Answer: -0.039 (inactive)

Question: With SLC7A6 (UniProt Q92536) as the target, how does the log2 fold change read?
Answer: -0.032 (inactive)

Question: How did the log2 fold change turn out when SMAD9 (UniProt O15198) was run?
Answer: 0.007 (inactive)

Question: How did the log2 fold change turn out when TJP2 isoform 7 (UniProt Q9UDY2) was run?
Answer: -0.004 (inactive)

Question: With SLC30A7 (UniProt Q8NEW0) as the target, how does the log2 fold change read?
Answer: 0.063 (inactive)

Question: For STOM (UniProt P27105), which log2 fold change is on record?
Answer: 0.019 (inactive)

Question: With STAT5B (UniProt P51692) as the target, how does the log2 fold change read?
Answer: -0.146 (inactive)

Question: Which log2 fold change does the source give for SPCS2 (UniProt Q15005) here?
Answer: -0.037 (inactive)

Question: How did the log2 fold change turn out when SMAP2 (UniProt Q8WU79) was run?
Answer: -0.027 (inactive)

Question: Which log2 fold change does the source give for TIAL1 isoform 2 (UniProt Q01085) here?
Answer: 0.011 (inactive)

Question: With STAT6 (UniProt P42226) as the target, how does the log2 fold change read?
Answer: 0.031 (inactive)

Question: For SLC6A6 (UniProt P31641), which log2 fold change is on record?
Answer: 0.036 (inactive)

Question: How did the log2 fold change turn out when SRSF2 (UniProt Q01130) was run?
Answer: 0.016 (inactive)

Compound: CC(=O)c1cnc2ccc(-c3cc(Cl)c(O)c(Cl)c3)nc2c1N[C@H]1CC[C@H](CN(C)C)CC1
Assay: as above
Method in brief: as §1

Question: For SPPL2B (UniProt Q8TCT7), which log2 fold change is on record?
Answer: -0.039 (inactive)

Question: With STK4 (UniProt Q13043) as the target, how does the log2 fold change read?
Answer: -0.233 (active)

Question: SMG1 (UniProt Q96Q15) was tested. Which log2 fold change did it give?
Answer: -0.002 (inactive)

Question: How did the log2 fold change turn out when STK38L (UniProt Q9Y2H1) was run?
Answer: -0.181 (inactive)

Question: With TGFBRAP1 (UniProt Q8WUH2) as the target, how does the log2 fold change read?
Answer: -0.119 (inactive)

Question: With SLC9A6 isoform 2 (UniProt Q92581) as the target, how does the log2 fold change read?
Answer: 0.005 (inactive)

Question: How did the log2 fold change turn out when SLC35A1 (UniProt P78382) was run?
Answer: -0.027 (inactive)

Question: With TFR2 (UniProt Q9UP52) as the target, how does the log2 fold change read?
Answer: -0.011 (inactive)

Question: For TERF2IP (UniProt Q9NYB0), which log2 fold change is on record?
Answer: -0.151 (inactive)

Question: How did the log2 fold change turn out when SUGP1 (UniProt Q8IWZ8) was run?
Answer: -0.08 (inactive)

Question: With SURF1 (UniProt Q15526) as the target, how does the log2 fold change read?
Answer: 0.051 (inactive)

Question: Which log2 fold change does the source give for STARD7 (UniProt Q9NQZ5) here?
Answer: -0.026 (inactive)

Question: Which log2 fold change does the source give for STEAP3 isoform 2 (UniProt Q658P3) here?
Answer: -0.067 (inactive)

Question: Which log2 fold change does the source give for ST6GAL1 (UniProt P15907) here?
Answer: 0.021 (inactive)

Question: SPIRE1 (UniProt Q08AE8) was tested. Which log2 fold change did it give?
Answer: 0 (inactive)

Question: SLC27A1 (UniProt Q6PCB7) was tested. Which log2 fold change did it give?
Answer: -0.05 (inactive)

Question: How did the log2 fold change turn out when SPG21 (UniProt Q9NZD8) was run?
Answer: -0.046 (inactive)

Question: How did the log2 fold change turn out when SRP72 (UniProt O76094) was run?
Answer: -0.025 (inactive)

Question: How did the log2 fold change turn out when SLC38A7 (UniProt Q9NVC3) was run?
Answer: 0.092 (inactive)

Question: How did the log2 fold change turn out when SLK isoform 2 (UniProt Q9H2G2) was run?
Answer: 0.04 (inactive)

Question: TIPRL (UniProt O75663) was tested. Which log2 fold change did it give?
Answer: -0.067 (inactive)

Question: Which log2 fold change does the source give for STX17 (UniProt P56962) here?
Answer: 0.031 (inactive)

Question: Which log2 fold change does the source give for STIM1 (UniProt Q13586) here?
Answer: -0.06 (inactive)

Question: With SLC30A10 (UniProt Q6XR72) as the target, how does the log2 fold change read?
Answer: -0.019 (inactive)

Question: Which log2 fold change does the source give for STK25 (UniProt O00506) here?
Answer: 0 (inactive)

Question: With SNUPN (UniProt O95149) as the target, how does the log2 fold change read?
Answer: -0.089 (inactive)

Question: With SLC7A6 (UniProt Q92536) as the target, how does the log2 fold change read?
Answer: -0.037 (inactive)

Question: With SMAD9 (UniProt O15198) as the target, how does the log2 fold change read?
Answer: -0.092 (inactive)

Question: For TJP2 isoform 7 (UniProt Q9UDY2), which log2 fold change is on record?
Answer: -0.437 (active)

Question: How did the log2 fold change turn out when SLC30A7 (UniProt Q8NEW0) was run?
Answer: 0.032 (inactive)

Question: STOM (UniProt P27105) was tested. Which log2 fold change did it give?
Answer: -0.018 (inactive)

Question: Which log2 fold change does the source give for STAT5B (UniProt P51692) here?
Answer: 0.018 (inactive)

Question: With SPCS2 (UniProt Q15005) as the target, how does the log2 fold change read?
Answer: -0.039 (inactive)

Question: For SMAP2 (UniProt Q8WU79), which log2 fold change is on record?
Answer: 0.039 (inactive)

Question: With TIAL1 isoform 2 (UniProt Q01085) as the target, how does the log2 fold change read?
Answer: -0.035 (inactive)

Question: STAT6 (UniProt P42226) was tested. Which log2 fold change did it give?
Answer: -0.222 (inactive)

Question: With SLC6A6 (UniProt P31641) as the target, how does the log2 fold change read?
Answer: -0.045 (inactive)

Question: How did the log2 fold change turn out when SRSF2 (UniProt Q01130) was run?
Answer: -0.073 (inactive)
